PubChem BioAssay (NCI)
Where “and” joins values, the source holds several entries; their conditions need not be identical. Equal values may be shown once. The panel holds about 83,000 compounds, 20% with a hit somewhere; the sample as a whole holds those more often.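 Method: cells in 96-well plates; compound added at one concentration; 48 h incubation; percent growth measured; values under 10 scored active.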 Where a SMILES comes first, the peptide text is derived from it.

Assays:
Test in all cases: NCI-60 one-dose screen, 48 h (100 = growth as untreated, 0 = no growth, -100 = all killed)
Settings in all cases: 10 µM unless noted
[1] = system: SR leukemia
[2] = system: RPMI-8226 leukemia
[3] = system: OVCAR-8 ovarian
[4] = system: OVCAR-5 ovarian
[5] = system: OVCAR-4 ovarian
[6] = system: SK-OV-3 ovarian
[7] = system: IGROV1 ovarian
[8] = system: HS 578T breast
[9] = system: OVCAR-3 ovarian
[10] = system: NCI/ADR-RES ovarian

Measured: growth

Oc1ccc(Cc2ccccc2Cl)c(O)c1
inactive: [1] 95.7% | [2] 87.5% | [3] 104% | [4] 97.3% | [5] 93.6% | [6] 104% | [7] 94.7% | [8] 94.4%

O=[N+]([O-])c1cccc(SSc2cccc([N+](=O)[O-])c2)c1
inactive: [1] 81% | [3] 100% | [4] 104% | [5] 105% | [6] 97.8% | [7] 109% | [9] 127% | [8] 121%

NN1CCOC(c2ccccc2)C1 (configuration not stated)
inactive: [1] 29.8% | [2] 97.8% | [3] 103% | [4] 97.1% | [5] 119% | [6] 106% | [7] 122% | [9] 106% | [8] 99.5% | [10] 105%

COc1cc(C(O)C2C(=O)OCC2C2(c3ccc4c(c3)OCO4)SCCCS2)cc(OC)c1OC (configuration not stated)
inactive: [2] 98.9% | [3] 102% | [4] 97.2% | [5] 103% | [6] 105% | [7] 94.5% | [9] 105% | [8] 101%

O=C(O)/C=C\C(=O)Nc1cccc2ccccc12
inactive: [1] 103% and 70.2% | [2] 81.8% and 95.4% | [3] 102% and 105% | [4] 100% and 104% | [5] 92.2% and 115% | [6] 92% and 103% | [7] 74.9% and 129% | [9] 90.1% and 113% | [8] 105% and 104% | [10] 110% and 104%

CC(C)(O)C(=O)O
inactive: [1] 119% | [2] 103% | [3] 109% | [4] 99.7% | [5] 105% | [6] 97.9% | [7] 101% | [9] 109% | [8] 102% | [10] 111%

NC(Cc1ccccc1)C(=O)NC(Cc1ccccc1)C(=O)O (stereo not drawn) (H-Phe-Phe-OH; configuration not given here)
inactive: [1] 97.4% and 102% | [2] 112% and 101% | [3] 101% and 99.7% | [4] 99% and 95.1% | [5] 102% and 100% | [6] 97.6% and 110% | [7] 99.7% and 103% | [9] 108% and 111% | [8] 98.3% and 112% | [10] 105% and 107%

CC(=O)OC(C)C(=O)NCC(C)O (configuration not stated)
inactive: [1] 88% | [3] 102% | [4] 104% | [5] 100% | [6] 95.3% | [7] 114% | [9] 107% | [8] 86% | [10] 106%

c1ccc(-c2nc3ccccc3s2)cc1
inactive: [1] 103% | [3] 88.3% | [4] 84.1% | [5] 101% | [7] 75.4% | [9] 105% | [8] 93% | [10] 96.1%

CC1CCC2(OC1)OC1CC3C4CC=C5CC(O)CCC5(C)C4CCC3(C)C1C2C (configuration not stated)
inactive: [1] 29.7% | [2] 71.4% | [3] 102% | [4] 114% | [5] 95.7% | [6] 114% | [7] 67.5% | [9] 105% | [8] 86.8% | [10] 114%

OCCN1CCCCCCC1
inactive: [1] 109% | [2] 108% | [3] 101% | [4] 109% | [6] 103% | [7] 104% | [9] 111% | [8] 90.8% | [10] 102%

Cc1cc(-c2cc(C)c(O)c(C)c2)cc(C)c1O
inactive: [2] 79.4% | [3] 95% | [4] 95.6% | [7] 100% | [9] 97.2% | [8] 85.1%

Nc1ncnc2c1ncn2C1OC(COP(=O)(O)O)C(O)C1O (configuration not stated)
inactive: [1] 111% | [2] 106% | [3] 111% | [4] 108% | [5] 126% | [6] 114% | [9] 124% | [10] 109%

Nc1nc(N)c2[nH]cnc2n1
inactive: [1] 93% | [2] 64.3% | [3] 70.4% | [4] 90.3% | [5] 88.5% | [9] 97.8% | [8] 114% | [10] 87.3%
